# Reference: PubChem BioAssay (EPA / NIEHS)
# Records with an inconclusive call do not appear. Where a structure was tested more than once in an assay, its records may differ in their call. Active and inactive are the calls of the source. Rule for the calls, unless noted: active = hit-call score of the fitted dose curve at least 0.9, where 1 is the maximum; inconclusive = response in the unintended direction; inactive = score below 0.9.
# Experiments:
# [1] = tested on: SERPINA7 (gene 6906); experiment: CCTE_GLTED_hTBG: CCTE's human Thyroxine-binding Globulin (TBG) Inhibition Assay, Great Lakes Toxicology and Ecology Division (GLTED) Lab (AID 2284343);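 note: active chemicals lower fluorescence versus DMSO baseline by displacing probe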
# Summary of the method: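 hTBG + test chem, 2 h; ANSA probe displacement; fluorescence readout ex380/em475; DMSO = neg ctrl/baseline; cell-free.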
# [2] = CCTE_Mundy_HCI_iCellGluta_NOG_NeuronCount: CCTE's Neurite Outgrowth Assay in iCellGluta cells for Neuron Count, Mundy Lab (AID 2284340);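 note: cells fixed about 48 h after compound addition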
# Summary of the method: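 Neuron count read by automated high-content imaging of Hoechst 33342 and betaIII-tubulin/Alexa Fluor-488 labelling in human iPSC glutamatergic neurons. Activity fitted relative to DMSO.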
# [3] = CCTE_Mundy_HCI_iCellGluta_NOG_NeuriteCount: CCTE's Neurite Outgrowth Assay in iCellGluta cells for Neurite Count, Mundy Lab (AID 2284342);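 note: chemical exposure about 48 hours starting 2 hours after plating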
# [4] = CCTE_Deisenroth_H295R-HTRF_384WELL_ESTRADIOL: CCTE's H295R-HTRF Assay Evaluation of Estradiol Concentration, Deisenroth Lab (AID 2284361; active = hit-call score of the fitted dose curve at least 0.9, where 1 is the maximum; inactive = score below 0.9); details: actives raise or lower the signal
# Method: CCTE_Deisenroth_H295R-HTRF_384WELL assay is a cell-based, multiplex-readout assay that uses H295R, a human adrenocortical carcinoma cell line, with measurements taken at 48 hours after chemical dosing in a 384-well microplateCCTE_Deisenroth_H295R-HTRF_384WELL_ESTRADIOL is one of 3 assay components calculated in the CCTE_Deisenroth_H295R-HTRF_384WELL assay (2 hormones and 1 viability components). It is designed to make measurements of hormone induction, a form of inducible reporter, as detected with Homogenous Time Resolved Fluorescence immunoassay technology.This assay endpoint, CCTE_Deisenroth_H295R-HTRF_384WELL_ESTRADIOL, was analyzed with bidirectional fitting relative to DMSO as the negative control and baseline of activity. Using a type of inducible reporter, gain or loss-of-signal activity using Homogenous Time Resolved Fluorescence technology was used to understand synthesis of estradiol in the H295R cell line at 48hr of chemical exposure. To generalize the intended target to other relatable targets, this assay endpoint is annotated to the steroid hormone intended target family, where the subfamily is estrogens.
# (§1) Standard operating procedures for the cell culture medium, maintenance, expansion, and cryopreservation of the NCI-H295R adrenocortical carcinoma adherent cell line were adopted directly from guideline specifications7,13. The assay workflow follows a three-day protocol consistent with the paradigm defined in OECD TG 456 and U.S. EPA OCSPP Guideline 890.1550. On day 0, cells are plated in 384-well microplates and acclimated for 24 hours. On Day 1, test chemicals are dispensed into separate 384-well microplates in a nine-point 2X dilution series (0.002 - 200 uM). […] Fluorescent endpoint measurements are conducted with a microplate reader equipped with an HTRF-compatible filter set (ex: 320 (10) […]; em: 620 (10) and 665 (10) nM). […] After collecting conditioned medium samples on Day 3, the viability assay is immediately performed and luminescence readings measured on a microplate reader. […]
# [5] = CCTE_Deisenroth_H295R-HTRF_384WELL_TESTOSTERONE: CCTE's H295R-HTRF Assay Evaluation of Testosterone Concentration, Deisenroth Lab (AID 2284373; active = hit-call score of the fitted dose curve at least 0.9, where 1 is the maximum; inactive = score below 0.9); details: actives raise or lower the signal
# Summary of the method: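 Testosterone secreted into medium was quantified by direct HTRF immunoassay after a 48 h treatment of H295R adrenocortical cells (nine concentrations, 0.001–100 uM final). Gain or loss fitted relative to DMSO; CellTiter-Glo viability read on same plates.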
# [6] = CCTE_Deisenroth_H295R-HTRF_384WELL_CTOX: Cytotoxicity Assessment in CCTE's H295R-HTRF Assay, Deisenroth Lab (AID 2284380)
# Method: CCTE_Deisenroth_H295R-HTRF_384WELL assay is a cell-based, multiplex-readout assay that uses H295R, a human adrenocortical carcinoma cell line, with measurements taken at 48 hours after chemical dosing in a 384-well microplateCCTE_Deisenroth_H295R-HTRF_384WELL_CTOX is one of 3 assay components measured in the CCTE_Deisenroth_H295R-HTRF_384WELL assay (2 hormones and 1 viability components). It is designed to make measurements of adenosine triphosphate (ATP), a form of viability reporter, as detected with luminescence intensity signals by CellTiter-Glo 2.0 cytotoxicity assay technology.This assay endpoint, CCTE_Deisenroth_H295R-HTRF_384WELL_CTOX, was analyzed in the positive fitting direction relative to DMSO as the negative control and baseline of activity. Using a type of viability reporter, loss-of-signal activity using CellTiter-Glo 2.0 technology was used to understand viability in the H295R cell line at 48hr of chemical exposure. To generalize the intended target to other relatable targets, this assay endpoint is annotated to the cell cycle intended target family, where the subfamily is cytotoxicity
# as §1, with “specifications (EPA 2011, OECD 2011).” for “specifications7,13.”
# [7] = Tanguay_ZF_120hpf_MO24: Oregon State University Tanguay Lab 24 Hour Post-fertilization zebrafish Assay for Mortality (AID 2284389; active = hit-call score of the fitted dose curve at least 0.9, where 1 is the maximum; inactive = score below 0.9)
# Summary of the method: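 Dechorionated wild-type zebrafish embryos, 1 per well, statically exposed from 6 hpf at 28C, 0.64% DMSO final. Mortality scored as binary present/absent at 24 hpf by brightfield microscopy, relative to DMSO.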
# [8] = VALA_TUBIPS_Antagonist_CellCount: Viability Assessment in the VALA Sciences human iPS-derived Endothelial Tubule Formation (TUBIPS) Antagonism Assay (AID 2284335)
# [9] = VALA_MIGHUV1_ScratchOnly_WoundArea: VALA Sciences human Umbilical Vein Endothelial Cell Migration (MIGHUV) Assay, Area of Scratch Wound Inhibited Recovery (AID 2284336)
# Summary of the method: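 HUVEC monolayers (9000 cells/well) were scratched after 24 h, dosed within 30 min (six concentrations, triplicate, 0.1% DMSO), allowed 24 h recovery, then fixed. Hoechst-stained nuclei in the wound imaged; cytochalasin D as reference.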
# [10] = VALA_TUBIPS_Agonist_CellCount: Viability Assessment in the VALA Sciences human iPS-derived Endothelial Tubule Formation (TUBIPS) Agonism Assay (AID 2284338)
smiles,measurement,setting,value
COP(=S)(OC)Oc1ccc(SC)c(C)c1,AC50,[1],12 µM (active)
CCCN(CCC)c1c([N+](=O)[O-])cc(C(F)(F)F)cc1[N+](=O)[O-],AC50,[1],5.16 µM (active)
CC1(C)C(C=C(Cl)Cl)C1C(=O)OC(C#N)c1ccc(F)c(Oc2ccccc2)c1 (stereo unspecified),AC50,[2],49.9 µM (active)
same,outcome,[2],inactive
same,AC50,[3],22.3 µM (active)
same,outcome,[3],inactive
O=C(O)CCCOc1ccc(Cl)cc1Cl,AC50,[1],20.7 µM (active)
CC(C)(C)C(O)C(Oc1ccc(Cl)cc1)n1cncn1 (stereo unspecified),outcome,[4],inactive
same,outcome,[5],inactive
same,outcome,[6],inactive
CC1(c2ccc(Oc3ccccc3)cc2)OC(=O)N(Nc2ccccc2)C1=O (stereo unspecified),AC50,[2],50 µM (active)
same,outcome,[3],inactive
CC(C)(C)C(O)/C(=C\c1ccc(Cl)cc1Cl)n1cncn1 (stereo unspecified),AC50,[1],30.8 µM (active)
CCC(C)(C)C(=O)OC1=C(c2ccc(Cl)cc2Cl)C(=O)OC12CCCCC2,outcome,[2],inactive
same,outcome,[3],inactive
CCN(CC)C(=O)SCc1ccc(Cl)cc1,AC50,[1],22.4 µM (active)
COP(=O)(OC)OC=C(Cl)Cl,outcome,[2],inactive
same,AC50,[3],49 µM (active)
CC[C@H](C)[C@H]1O[C@]2(C=C[C@@H]1C)C[C@@H]1C[C@@H](C/C=C(\C)[C@@H](O[C@H]3C[C@H](OC)[C@@H](O[C@H]4C[C@H](OC)[C@@H](O)[C@H](C)O4)[C@H](C)O3)[C@@H](C)/C=C/C=C3\CO[C@@H]4[C@H](O)C(C)=C[C@@H](C(=O)O1)[C@]34O)O2 (tested in a mixture with another compound),AC50,[2],3.77 µM (active)
same,AC50,[3],3.36 µM (active)
O=C(O)COc1ccc(Cl)cc1Cl,outcome,[3],inactive
O=S1OCC2C(CO1)C1(Cl)C(Cl)=C(Cl)C2(Cl)C1(Cl)Cl (stereo unspecified),AC50,[2],13.8 µM (active)
same,AC50,[3],23 µM (active)
O=[N+]([O-])/N=C1\NCCN1Cc1ccc(Cl)nc1,outcome,[2],inactive
same,outcome,[3],inactive
O=C(O)C(F)(F)C(F)(F)C(F)(F)C(F)(F)C(F)(F)C(F)(F)C(F)(F)F,outcome,[2],inactive
same,outcome,[3],inactive
same,outcome,[7],inactive
O=S(=O)(O)C(F)(F)C(F)(F)C(F)(F)C(F)(F)C(F)(F)C(F)(F)C(F)(F)C(F)(F)F,outcome,[8],inactive
same,outcome,[9],inactive
same,outcome,[10],inactive
same,outcome,[2],inactive
same,outcome,[3],inactive
same,outcome,[7],inactive
C#CCN1C(=O)COc2cc(F)c(N3C(=O)C4=C(CCCC4)C3=O)cc21,AC50,[1],8.38 µM (active)
Oc1ccc(Cl)cc1Cc1ccccc1,AC50,[1],1.07 µM (active)
CC(C)OC(=O)Nc1cccc(Cl)c1,AC50,[1],34.7 µM (active)
O=C(NC(=O)c1c(F)cccc1F)Nc1ccc(OC(F)(F)C(F)OC(F)(F)F)c(Cl)c1 (stereo unspecified),AC50,[1],25 µM (active)
Clc1ccccc1-c1nnc(-c2ccccc2Cl)nn1,AC50,[1],0.23 µM (active)
CCC(C)Nc1c([N+](=O)[O-])cc(C(C)(C)C)cc1[N+](=O)[O-] (stereo unspecified),AC50,[1],22.3 µM (active)
CCCN(CCOc1c(Cl)cc(Cl)cc1Cl)C(=O)n1ccnc1,AC50,[4],0.00173 µM (active)
same,AC50,[5],0.322 µM (active)
same,outcome,[6],inactive
Oc1cc(Cl)ccc1Oc1ccc(Cl)cc1Cl,AC50,[8],0.00562 µM (active)
same,AC50,[10],7.53 µM (active)
same,AC50,[1],0.154 µM (active)
CNC(=O)CSP(=S)(OC)OC,outcome,[2],inactive
same,outcome,[3],inactive
same,outcome,[4],inactive
same,outcome,[5],inactive
same,outcome,[6],inactive
CC(C)N(C(=O)COc1nnc(C(F)(F)F)s1)c1ccc(F)cc1,outcome,[2],inactive
same,outcome,[3],inactive
COP(=S)(OC)Oc1ccc([N+](=O)[O-])cc1,outcome,[2],inactive
same,AC50,[3],23.4 µM (active)
C[C@H]1[C@H](c2ccc(Cl)cc2)SC(=O)N1C(=O)NC1CCCCC1,AC50,[1],2.63 µM (active)
